Source: PubChem BioAssay AID588689 (Southern Research Specialized Biocontainment Screening …, 2011)
The whole screen tested about 340,000 compounds, of which about 1,000 (0.29%) were called active. Rule as the data show it: inconclusive = inhibition above about 29% without an active follow-up result; inactive = below that. Not all results are given here. Results with a measured potency or affinity are listed apart.

Each compound was assayed against Genome polyprotein (Dengue virus type 2 (strain 16681-PDK53)) (UniProt P29991) (assay: Dengue-2 NS5 methyltransferase inhibitors, primary screen, biochemical, confirmation dose response (AID 588689)). Conditions: Dengue-2 NS5 methyltransferase capping enzyme assay, at 25 µM, stronger effect = higher value.
Chain of Genome polyprotein (Dengue virus type 2 (strain 16681-PDK53)) (P29991 whole entry, looked up): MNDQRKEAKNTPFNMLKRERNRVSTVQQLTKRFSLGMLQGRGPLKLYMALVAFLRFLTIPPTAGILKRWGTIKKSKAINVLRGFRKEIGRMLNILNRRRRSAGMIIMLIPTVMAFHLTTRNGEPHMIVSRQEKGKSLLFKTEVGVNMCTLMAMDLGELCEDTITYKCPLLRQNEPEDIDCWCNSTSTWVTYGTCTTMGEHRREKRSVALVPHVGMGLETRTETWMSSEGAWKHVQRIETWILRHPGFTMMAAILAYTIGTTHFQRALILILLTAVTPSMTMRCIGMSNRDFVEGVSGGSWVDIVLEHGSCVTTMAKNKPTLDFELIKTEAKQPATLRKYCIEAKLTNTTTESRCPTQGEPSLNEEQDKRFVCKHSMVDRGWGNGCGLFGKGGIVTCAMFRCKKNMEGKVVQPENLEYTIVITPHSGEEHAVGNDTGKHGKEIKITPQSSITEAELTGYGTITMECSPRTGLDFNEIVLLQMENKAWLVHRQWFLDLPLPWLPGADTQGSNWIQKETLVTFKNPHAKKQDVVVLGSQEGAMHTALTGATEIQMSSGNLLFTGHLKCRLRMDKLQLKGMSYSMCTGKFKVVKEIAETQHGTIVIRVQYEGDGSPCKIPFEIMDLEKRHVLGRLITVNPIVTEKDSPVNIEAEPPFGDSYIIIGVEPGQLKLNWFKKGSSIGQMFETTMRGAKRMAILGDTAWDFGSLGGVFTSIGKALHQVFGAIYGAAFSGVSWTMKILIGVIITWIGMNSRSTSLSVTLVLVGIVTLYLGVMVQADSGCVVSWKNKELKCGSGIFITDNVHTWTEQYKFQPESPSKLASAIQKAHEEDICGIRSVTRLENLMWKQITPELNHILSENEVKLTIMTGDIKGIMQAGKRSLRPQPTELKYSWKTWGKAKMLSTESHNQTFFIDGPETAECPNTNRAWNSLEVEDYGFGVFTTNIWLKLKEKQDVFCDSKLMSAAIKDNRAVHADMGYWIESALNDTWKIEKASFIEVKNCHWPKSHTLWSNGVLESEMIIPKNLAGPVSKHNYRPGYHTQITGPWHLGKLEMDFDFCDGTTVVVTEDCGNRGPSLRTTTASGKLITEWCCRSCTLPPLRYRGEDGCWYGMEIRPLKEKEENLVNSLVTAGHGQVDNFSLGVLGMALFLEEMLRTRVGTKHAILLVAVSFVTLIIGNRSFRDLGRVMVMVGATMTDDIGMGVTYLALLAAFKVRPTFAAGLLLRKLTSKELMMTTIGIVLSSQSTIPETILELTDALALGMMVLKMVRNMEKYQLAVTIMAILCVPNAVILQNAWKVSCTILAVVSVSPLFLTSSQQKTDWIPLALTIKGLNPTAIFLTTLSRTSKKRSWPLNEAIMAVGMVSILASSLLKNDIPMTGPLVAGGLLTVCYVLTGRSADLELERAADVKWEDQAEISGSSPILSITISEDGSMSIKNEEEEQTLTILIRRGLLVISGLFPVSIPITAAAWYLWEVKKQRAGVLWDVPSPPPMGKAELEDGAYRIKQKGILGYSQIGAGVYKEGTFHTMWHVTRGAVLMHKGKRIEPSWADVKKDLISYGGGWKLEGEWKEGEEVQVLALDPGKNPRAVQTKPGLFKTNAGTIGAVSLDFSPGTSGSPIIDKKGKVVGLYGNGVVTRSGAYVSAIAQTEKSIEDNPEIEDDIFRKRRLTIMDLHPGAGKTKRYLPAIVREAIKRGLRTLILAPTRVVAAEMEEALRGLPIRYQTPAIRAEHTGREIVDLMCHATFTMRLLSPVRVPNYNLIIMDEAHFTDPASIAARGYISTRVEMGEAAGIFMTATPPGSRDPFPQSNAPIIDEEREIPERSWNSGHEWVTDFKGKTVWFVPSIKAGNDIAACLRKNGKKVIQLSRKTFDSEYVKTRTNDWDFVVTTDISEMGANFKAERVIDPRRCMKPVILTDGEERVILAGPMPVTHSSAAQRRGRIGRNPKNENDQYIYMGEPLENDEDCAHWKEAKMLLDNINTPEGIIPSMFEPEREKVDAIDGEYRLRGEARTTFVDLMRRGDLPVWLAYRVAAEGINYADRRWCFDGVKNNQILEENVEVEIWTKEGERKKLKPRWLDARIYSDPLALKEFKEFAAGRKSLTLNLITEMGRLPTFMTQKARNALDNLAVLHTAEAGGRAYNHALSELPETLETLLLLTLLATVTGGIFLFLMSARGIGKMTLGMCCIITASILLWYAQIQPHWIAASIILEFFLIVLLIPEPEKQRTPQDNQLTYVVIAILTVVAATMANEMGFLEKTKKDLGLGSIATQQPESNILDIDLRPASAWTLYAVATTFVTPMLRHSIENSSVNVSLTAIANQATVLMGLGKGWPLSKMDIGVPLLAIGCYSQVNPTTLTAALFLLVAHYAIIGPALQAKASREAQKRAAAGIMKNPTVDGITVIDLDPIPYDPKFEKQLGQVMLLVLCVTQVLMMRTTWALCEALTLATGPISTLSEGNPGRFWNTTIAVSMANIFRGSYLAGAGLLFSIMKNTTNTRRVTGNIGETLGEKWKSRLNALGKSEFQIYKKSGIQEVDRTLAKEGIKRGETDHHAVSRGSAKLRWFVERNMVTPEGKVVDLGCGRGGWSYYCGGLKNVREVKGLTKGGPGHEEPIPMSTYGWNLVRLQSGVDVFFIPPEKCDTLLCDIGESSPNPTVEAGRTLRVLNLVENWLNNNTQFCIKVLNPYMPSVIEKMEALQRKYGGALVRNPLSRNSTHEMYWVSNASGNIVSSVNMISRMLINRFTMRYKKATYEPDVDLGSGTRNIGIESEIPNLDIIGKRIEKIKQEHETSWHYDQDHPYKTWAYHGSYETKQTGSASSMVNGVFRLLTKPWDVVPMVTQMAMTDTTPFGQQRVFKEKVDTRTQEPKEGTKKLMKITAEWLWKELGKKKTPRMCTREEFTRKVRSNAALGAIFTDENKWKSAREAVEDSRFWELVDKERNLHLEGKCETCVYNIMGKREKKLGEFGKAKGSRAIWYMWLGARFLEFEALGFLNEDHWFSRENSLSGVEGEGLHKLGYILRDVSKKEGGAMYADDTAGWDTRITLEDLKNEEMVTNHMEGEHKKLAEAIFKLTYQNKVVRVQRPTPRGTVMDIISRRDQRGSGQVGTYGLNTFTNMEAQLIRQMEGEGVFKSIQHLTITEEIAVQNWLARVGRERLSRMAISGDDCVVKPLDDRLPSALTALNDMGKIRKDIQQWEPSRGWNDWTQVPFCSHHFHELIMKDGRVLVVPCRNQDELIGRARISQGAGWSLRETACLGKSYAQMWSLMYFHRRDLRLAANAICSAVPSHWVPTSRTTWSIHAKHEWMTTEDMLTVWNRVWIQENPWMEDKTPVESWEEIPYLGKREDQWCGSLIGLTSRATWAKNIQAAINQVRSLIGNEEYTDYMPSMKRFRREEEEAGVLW

inhibition, inactive:
Cc1ccc(-n2nc(CN3CCOCC3)c(-c3ccccc3)c2N)cc1Cl -2.18%
O=Cc1cc(N=Nc2ccc(S(=O)(=O)O)cc2)ccc1O 14.6%
O=Cc1cc(N=Nc2ccccc2Cl)ccc1O 11.1%
CCOC(=O)c1sc(Nc2ccc(OCC)cc2)nc1C -9.95%
COc1ccc(/C=C2/C(=O)N(c3c(F)c(F)c(F)c(F)c3F)N=C2C)cc1 27.1%
Cc1ccc(NC(=C(C#N)C#N)c2ccccc2)cc1 6.86%
O=C1C(=O)N(CCCn2ccnc2)C(c2ccc([N+](=O)[O-])cc2)/C1=C(\O)c1ccc2c(c1)OCCO2 (stereo unspecified) -1.86%
O=C(C[C@@H]1C/C=C\C[C@H](Cc2ccc(F)cc2)C(=O)OCCNC1=O)N[C@H](CO)Cc1ccccc1 -4.01%
O=[N+]([O-])c1ccc(O)c(C=Nc2ccc3c(c2)OCCO3)c1 2.55%
O=[N+]([O-])c1cc(Br)cc(C=Nc2ccc3c(c2)OCO3)c1O 17.9%
O=C(O)c1ccc(NC2OC[C@@H](O)[C@H](O)[C@H]2O)cc1 (stereo partly specified) 1.47%
CC(=O)Nc1ccc(S(=O)(=O)NC2CC(=O)N(c3ccc(C)c(C)c3)C2)cc1 (stereo unspecified) -8.06%
CCCCn1c(N)c(N(CCC(C)C)C(=O)CCCc2nc3ccccc3s2)c(=O)[nH]c1=O 0.96%
CCCSc1nc(O)c(C2OC(=O)c3c2ccc(OC)c3OC)c(=O)n1C (stereo unspecified) 4.42%
CCSc1nc(O)c(C2OC(=O)c3c2ccc(OC)c3OC)c(=O)n1-c1ccccc1 (stereo unspecified) -0.81%
Cc1ccc(CNC(=O)Cn2c(=O)c3sccc3n(Cc3ccc([N+](=O)[O-])cc3)c2=O)cc1 -4.46%
COc1cc2c(cc1C1C(C#N)=C(N)OC3=C1C(=O)CC(C)(C)C3)OCO2 (stereo unspecified) 2.7%
COc1ccc(C(C(=O)NC(C)(C)C)N(C(=O)CNC(=O)c2cccs2)c2cccnc2)cc1OC (stereo unspecified) 0.81%
CCOC(=O)C1CCN(c2c(NCCCN(CC)c3ccccc3)c(=O)c2=O)CC1 -1.39%
CCN(CCCNC(=O)C1CCN(S(=O)(=O)CC)CC1)c1ccccc1 0%
N#Cc1c(NC(=O)C(=O)NCCCN2CCOCC2)sc2c1CCC2 -10.5%
COc1ccc(C(c2c(C)n(C)n(-c3ccccc3)c2=O)c2c(C)n(C)n(-c3ccccc3)c2=O)c(OC)c1OC 4.27%
COc1cccc(COC(=O)c2c(C)nn(-c3ccccc3)c2Cl)c1OC -1.3%
O=C(CC1(CC(=O)N2CCOCC2)CCCC1)Nc1ccccc1 1.1%
Cc1c(C(c2cccc(O)c2)c2c(C)n(C)n(-c3ccccc3)c2=O)c(=O)n(-c2ccccc2)n1C 0.66%
Cc1ccc(C(C[N+](=O)[O-])c2c(C)[nH]n(-c3ccccc3)c2=O)cc1 (stereo unspecified) 12.3%
Cc1[nH]n(-c2ccccc2)c(=O)c1N=Nc1ccccc1O -2.22%
Cc1c(C(c2ccc(C(=O)O)cc2)c2c(C)n(C)n(-c3ccccc3)c2=O)c(=O)n(-c2ccccc2)n1C -3.92%
Cc1[nH]n(-c2ccccc2)c(=O)c1C(c1ccccc1C(=O)O)c1c(C)[nH]n(-c2ccccc2)c1=O -2.59%
Cc1[nH]n(-c2ccccc2)c(=O)c1C(C[N+](=O)[O-])c1ccc(F)cc1 (stereo unspecified) 1.46%
Cc1[nH]n(-c2ccccc2)c(=O)c1N=Nc1ccccc1C(=O)N1CCOCC1 -1.82%
Cc1c(C(c2ccc([N+](=O)[O-])cc2)c2c(C)n(C)n(-c3ccccc3)c2=O)c(=O)n(-c2ccccc2)n1C -2.74%
COC(=O)[C@@H]1C[C@@]2(O)[C@H](O)[C@H](O)[C@H](O)C[C@H]2N1Cc1cccc2ccccc12 -3.14%
Cc1nonc1CN(C)C(=O)CC1C(=O)NCCN1Cc1c(F)cccc1Cl (stereo unspecified) 0%
Cc1ccc(OCc2cc(C(=O)N3CCCC(O)C3)no2)cn1 (stereo unspecified) 3.18%
COc1ccc(-c2cc(C(F)(F)F)nc(NCc3cccs3)n2)cc1 -0.64%
Cc1csc(NC(=O)c2ccc(COc3ccccc3)o2)n1 -0.81%
COc1cccc(NC(=S)NC2CC3CCCC(C2)N3C2CCCC2)c1 (stereo unspecified) -6.24%
CCCCCN(C(=O)CCC(=O)OCc1cccc(C(F)(F)F)c1)c1c(N)n(CCCC)c(=O)[nH]c1=O -5.15%
Cc1[nH][nH]c(=O)c1C(c1ccc(O)c([N+](=O)[O-])c1)c1c(C)[nH][nH]c1=O 5.19%
Cc1[nH]n(-c2ccccc2)c(=O)c1N=Nc1cccc([N+](=O)[O-])c1 -3.97%
O=c1c2cc([N+](=O)[O-])cc([N+](=O)[O-])c2[nH]n1-c1ccccc1 22.2%
Cc1[nH]n(-c2cccc([N+](=O)[O-])c2)c(=O)c1-c1ccccc1 -10.7%
COc1ccc(-n2c3c(cc(C(=O)NC4CCSC4=O)c2=O)C(=O)CC(C)(C)C3)cc1 (stereo unspecified) 3.46%
CC1(C)CC(=O)C=C(c2ccc3ccccc3c2)C1 6.35%
CC1CCCN(CCC(=O)Nc2ccc3c(c2)CCC3)C1 (stereo unspecified) -0.41%
